From PubChem BioAssay AID720706 (Broad Institute, 2013)
In all, about 350,000 compounds went through this assay and about 5,500 (1.6%) were called active.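 The calls were made as follows: active = significant combined selectivity score with lowered wild-type GFP, culture density cut under 30%, mutant RFP and density less affected; inactive = any of these conditions unmet.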 Only a selection was taken, and actives are over-represented in it overall.

Assay: GFP drop in mixed WT/humanized-ribosome E. coli culture – GFP/RFP fluorescence, OD600, single point, bacterial rRNA inhibitor project, primary screen (AID 720706)
Settings: E. coli WT GFP vs humanized-ribosome RFP mutants, 24 h; GFP signal change (wild-type ribosome): stronger effect = lower value, DMSO median 0, no signal -100; OD600 change: measured here: OD600 growth, DMSO median 0, no signal -100; RFP signal change: measured here: RFP humanized mutant strains, DMSO median 0, no signal -100, concentration not given here

Row | Compound | GFP signal change (wild-type ribosome) | OD600 change | RFP signal change
1 | O=C(N[C@@H]1C=C[C@H](CC(=O)N2CCOCC2)O[C@H]1CO)c1ccccn1 | 4.32% (inactive) | 4.06% | 0.272%
2 | Brc1ccccc1CN1CCC(Cc2ccccc2)CC1 | -24.7% (active) | -12% | -3.42%
3 | COCC(=O)N1CC2(C1)CN(C(=O)COC)[C@@H](CO)c1c2c2ccc(OC)cc2n1C | 4.63% (inactive) | 7.89% | 0.659%
4 | O=C(NNc1cc(Cl)cc(Cl)c1)c1c(F)cccc1Cl | -4.44% (inactive) | -4.42% | -0.438%
5 | Cc1cc(C(=O)O)ccc1[N+](=O)[O-] | -5.96% (inactive) | -5.09% | -0.268%
6 | C[C@@H]1CN([C@@H](C)CO)C(=O)c2cccc(NC(=O)c3cnccn3)c2O[C@H]1CN(C)S(=O)(=O)c1cccs1 | 4.71% (inactive) | 6.99% | -1.1%
7 | COc1ccc(NC(=O)CN(Cc2ccccc2)S(C)(=O)=O)cc1OC | 7.38% (inactive) | 3.04% | 2.82%
8 | COc1ccc(Cn2c(=O)oc3ccccc32)cc1 | -5.68% (inactive) | 1.5% | 2.85%
9 | COCCCNC(=O)/C=C/c1ccc(OCc2c(F)cccc2Cl)cc1 | -4.38% (inactive) | -2.58% | -3.12%
10 | COc1ccc(/C=C2\CCc3ccccc3C2=O)c(OC)c1OC | -21.9% (active) | -16.9% | -4.31%
11 | C=CCOC(=O)C1=C(C)NC(C)=C(C(=O)OCC=C)C1c1cccs1 | -17.1% (active) | -4.32% | 3.89%
12 | CCOc1ccccc1N1CCN(C(=O)c2ccc3[nH]c(C)c(C)c3c2)CC1 | -34.6% (active) | -17.6% | 7.07%
13 | CC(C)NC(=O)NCC[C@H]1CC[C@@H](NS(=O)(=O)c2ccc(Oc3ccccc3)cc2)[C@@H](CO)O1 | -0.321% (inactive) | -25.1% | -2%
14 | COc1ccc(NCCc2ccccn2)cc1 | 12.7% (inactive) | 10.1% | 9.18%
15 | COc1ccc(-c2ccc3n(c2=O)C[C@@H]2[C@@H](CO)[C@H](C(=O)Nc4ccccc4)[C@H]3N2C)cc1 | -5.3% (inactive) | -0.765% | -2.67%
16 | COc1ccccc1NC(=O)N[C@H]1CC[C@@H](CCn2cc(C3(O)CCCC3)nn2)O[C@@H]1CO | -0.097% (inactive) | 0.829% | -2.3%
17 | Cc1cccc(N=Nc2c(O)[nH]c3ccc(F)cc23)c1 | -28.8% (active) | 13.6% | 8.49%
18 | O=[N+]([O-])c1cccc(/C([O-])=C(/C(=S)Nc2ccccc2F)[n+]2ccccc2)c1 | 4.97% (inactive) | 13.1% | 6.65%
19 | C[C@H](CO)N1C[C@H](C)[C@H](CN(C)Cc2ccccc2)OCCCC[C@H](C)Oc2ccc(NC(=O)CCC(F)(F)F)cc2C1=O | -1.2% (inactive) | -5.79% | -1.47%
20 | Cc1noc(C)c1S(=O)(=O)Nc1ccc2c(c1)C(=O)N([C@H](C)CO)C[C@H](C)[C@H](CN(C)S(=O)(=O)c1cn(C)cn1)OCCCC[C@@H](C)O2 | -2.25% (inactive) | -4.58% | -3.75%
21 | CCC(=O)Nc1ccc2c(c1)OC[C@H](C)N(Cc1ccccc1OC)C[C@@H](C)[C@@H](OC)CN(C)C2=O | 0.179% (inactive) | 4.08% | 2.06%

Row | Compound | GFP signal change (wild-type ribosome) | OD600 change | RFP signal change
22 | O=C(NC1CCN(C(=S)Nc2ccc(Cl)cc2)CC1)C1CCCCC1 | 6.47% (inactive) | 11.2% | 0.251%
23 | CCN(CC)CCN(C(=O)c1ccc2c(c1)CCCC2)c1nc2c(OC)cccc2s1 | -52.2% (inactive) | -75.4% | -16.6%
24 | CCC(=O)N(C)C[C@H]1Oc2cc(/C=C/c3ccccc3)ccc2S(=O)(=O)N([C@H](C)CO)C[C@@H]1C | -13.8% (inactive) | -24.1% | 1.56%
25 | N#CCC(=O)N/N=C/c1cn(Cc2ccc3ccccc3c2)c2ccccc12 | 1.46% (inactive) | -2.06% | 0.715%
26 | CCc1ccccc1OCC(=O)Nc1ccc2c(c1)OCCO2 | -18.9% (inactive) | -29.9% | 1.18%
27 | COc1cccc(CNC(=O)[C@@H]2[C@@H](CO)[C@@H]3Cn4c(ccc(-c5ccncc5)c4=O)[C@H]2N3C(C)=O)c1 | 2.73% (inactive) | -2.66% | -0.658%
28 | CO[C@@H](CN(C)S(=O)(=O)c1ccc(F)cc1)[C@H](C)CN(C(=O)Nc1ccccc1F)[C@@H](C)CO | -3.35% (inactive) | 0.819% | -3.65%
29 | C/C=C/c1ccc2c(c1)O[C@H](CN(C)C(=O)Cc1ccncc1)[C@@H](C)CN([C@@H](C)CO)S2(=O)=O | -0.815% (inactive) | -5.29% | 0.444%
30 | CCCNC(=O)N1CC(=O)N2[C@@H](CO)[C@H](c3ccc(-c4ccc(C)cc4)cc3)[C@@H]2C1 | 2.33% (inactive) | 1.16% | -7.67%
31 | Cc1ccc(F)c(NC(=O)CCOc2ccccc2C)c1 | -19.4% (active) | -1.12% | 1.17%
32 | C[C@@H]1CN([C@H](C)CO)C(=O)c2cccc(NC(=O)C3CC3)c2O[C@@H]1CN(C)C(=O)Nc1ccccc1 | 4.57% (inactive) | 10.7% | -0.0555%
33 | N#CCSc1nn(-c2ccc(F)cc2)c(=S)s1 | -34% (active) | -20.7% | -5.63%
34 | O=C(N[C@H]1CC[C@@H](CCNS(=O)(=O)Cc2ccccc2)O[C@H]1CO)c1ccccc1F | 1.77% (inactive) | 2.62% | 1.25%
35 | COc1ccccc1CC(=O)NCCc1c[nH]c2ccccc12 | -17.2% (active) | -2.84% | 2.84%
36 | O=C(N/N=C/c1ccccn1)c1cccc(NC(=O)c2ccc(Cl)cc2)c1 | -12.4% (inactive) | -9.16% | -2.65%
37 | Cc1ccc(CC2S/C(=C(/C#N)C(=O)N3CCOCC3)N(c3ccccc3)C2=O)cc1 (stereo not drawn) | 7.88% (inactive) | 10.1% | -0.528%
38 | O=C(C[C@H]1CC[C@@H]2[C@H](COC[C@@H](O)CN2Cc2cccc(-c3ccncc3)c2)O1)N1CCOCC1 | -1.04% (inactive) | 0.357% | -4.81%
39 | O=C(NCCc1ccccc1)c1c[nH]c2ccc(F)cc2c1=O | -31.8% (active) | -19.6% | -3.4%
40 | COc1ccc2c3c([nH]c2c1)[C@H](CO)N(Cc1cccc(F)c1)CC31CCN(CC2CC2)CC1 | 4.42% (inactive) | 4.76% | -1.35%
41 | C=C1CCC(N(O)c2cc(C)on2)C(=C)CCC2C1CC2(C)C (stereo not drawn) | -20.5% (active) | -3.66% | 1.7%
